Rows were chosen to be rich in hits. Some 9% of all compounds tested hit in one or more screens of this group.
ALDH1A1 block = qHTS Assay for Inhibitors of Aldehyde Dehydrogenase 1 (ALDH1A1); Aldehyde dehydrogenase 1A1 (Homo sapiens), P00352; Purified ALDH1A1, NADH fluorescence, propionaldehyde substrate; Potency, µM (doses to about 75.3 µM), most hits filed as inhibitors; 220,000 tested, 7.3% active
IMPase Li inh = qHTS Assay for Identifying the Cell-Membrane Permeable IMPase Inhibitors: Potentiation with Lithium | CHO-M1 cells, IP1 TR-FRET (IP-One), carbachol + lithium | Potency, µM (series often up to 59.4 µM), most hits filed as inhibitors | 210,000 tested, 0.35% active; active = well fitted curve in the direction sought with a large enough effect; inconclusive = small, poorly fitted or top-dose-only effect, or another doubt; inactive = no such curve, though single readings can be large; an effect the other way counts as inactive or inconclusive;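 also: IP1 builds up when IMPase is blocked and the TR-FRET signal falls; nearly all actives have a fitted effect of over 50% in size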
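Lithium-sensitised IP1 accumulation assay; M1-expressing CHO cells treated 30 min at 37C with compound. Competitive antibody detection by time-resolved FRET followed a 10 min room-temperature lysis step.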
HPGD inh = qHTS Assay for Inhibitors of HPGD (15-Hydroxyprostaglandin Dehydrogenase). Potency, µM, usual class: inhibitors. purified HPGD, NADH fluorescence kinetic, PGE2 substrate. AID 894, 2007. 150,000 tested, 4.3% active. 15-hydroxyprostaglandin dehydrogenase [NAD(+)] (Homo sapiens), P15428
Target sequence (P15428 whole entry, looked up): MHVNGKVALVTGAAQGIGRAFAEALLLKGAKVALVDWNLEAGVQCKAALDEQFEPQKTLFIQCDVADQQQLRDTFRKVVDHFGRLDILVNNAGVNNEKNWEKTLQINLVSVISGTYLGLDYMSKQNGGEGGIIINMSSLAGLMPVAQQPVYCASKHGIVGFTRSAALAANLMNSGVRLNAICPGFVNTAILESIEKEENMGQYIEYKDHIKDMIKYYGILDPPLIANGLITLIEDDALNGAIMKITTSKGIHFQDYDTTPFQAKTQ
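NADH formation kinetics: reaction with 30 uM PGE2 and 1 mM NAD+ (final), 20 nM enzyme, Tris-HCl pH 8 with Tween 20, after 15 min compound preincubation at room temperature. Fluorescence change, last versus first of five reads.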
LMNA splice mod = qHTS Assay for Modulators of Lamin A Splicing. AID 1487, 2009. Potency, µM (titrated, usually from 46.1 µM), most hits filed as inhibitors. 200,000 tested, 0.01% active. HeLa LMNA splicing GFP/RFP minigene ratio, 48 h; active = well fitted inhibition curve with a large enough effect in the signal ratio, with a control signal flat, not every such curve was filed as active; inconclusive = small, poorly fitted or top-dose-only effect, or effect the other way, or a change in a side signal; the % refers to the signal ratio
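S3 HeLa cells stably expressing lamin A-EGFP splicing minigene plus DsRed2, 600 cells/well, 48 h compound exposure at 37C. Laser-scanning cytometry; analysed as GFP (500-530 nm)/RFP (575-640 nm) total intensity ratio; 0.5% DMSO vehicle.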
Luc counter = Counterscreen for Luciferase (Kinase-Glo TM) Inhibition; Luciferin 4-monooxygenase (Photuris pensylvanica), Q27757; Kinase-Glo luciferase, ATP luminescence, 8 min; Potency, µM (top dose mostly 38.3 µM), actives largely listed as inhibitors; 200,000 tested, 0.28% active; active = well fitted curve in the direction sought with a large enough effect; inconclusive = small, poorly fitted or top-dose-only effect, or another doubt; inactive = no such curve, though single readings can be large; an effect the other way counts as inactive or inconclusive; also: nearly all actives have a fitted effect of over 60% in size
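Compounds were added to a substrate mix at pH 7.2 (50 mM imidazole, 10 uM ATP, within the enzyme's linear range), followed by Kinase-Glo detection reagent; luminescence was measured after 8 minutes at ambient temperature.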
Each line names hits and unclear results; the compound was inactive in the other large screens; ! = a repeat was not active. Unless noted, calls follow the shape of the dose curve; as a rule, active = well fitted inhibition curve with a large enough effect (not every such curve was filed as active); inconclusive = small, poorly fitted or top-dose-only effect, or another doubt; inactive = no such curve, though single readings can be large or run the other way.

O=C(COc1ccc2ccccc2c1Br)Nn1cnnc1	IMPase Li inh inconclusive
COc1ccc(NC(=O)C(OC)c2ccccc2)cc1Cl (stereo not drawn)	ALDH1A1 block 13µM, LMNA splice mod inconclusive
O=C(CN1C(=O)CC(c2ccco2)Sc2ccccc21)Nc1ccc2c(c1)OCCO2 (stereo not drawn)	ALDH1A1 block 14µM
O=C(Cc1ccc(NC(=O)N2CCCCc3ccccc32)cc1)NCc1cccc(Br)c1	none (no result: ALDH1A1 block, IMPase Li inh, HPGD inh, Luc counter)
Oc1c(Cl)cc(Cl)cc1Sc1cc(Cl)cc(Cl)c1O	ALDH1A1 block 24µM!, HPGD inh 32µM!, LMNA splice mod inconclusive
O=C(CSCc1c(F)cccc1Cl)NCc1ccncc1	ALDH1A1 block inconclusive, LMNA splice mod inconclusive (no result: HPGD inh)
CCN1CCN(CC(=O)c2cc(Cl)ccc2Cl)CC1	ALDH1A1 block 14µM, LMNA splice mod inconclusive (no result: HPGD inh)
CCOc1ccc(-n2c(C)c(C(C)=O)c(C(C)=O)c2C)cc1	ALDH1A1 block 22.4µM
Cc1nc(N2CCN(C(=O)c3ccco3)CC2)c2c3c(sc2n1)CCC3	ALDH1A1 block inconclusive, HPGD inh 28µM, LMNA splice mod inconclusive
CN1CCc2ccccc2[C@@H]1Cc1ccccc1NC(=O)c1sc2ccccc2c1Cl	none (no result: LMNA splice mod)
Cc1ccc(S(=O)(=O)/C(C#N)=C/c2c(N3CCN(C)CC3)nc3c(C)cccn3c2=O)cc1	ALDH1A1 block inconclusive, HPGD inh inconclusive
COc1ccc(N2CC(NC(=O)c3cccs3)CC2=O)cc1 (stereo not drawn)	none (no result: ALDH1A1 block, IMPase Li inh, HPGD inh, Luc counter)
CC(C)(C)c1ccc(C(=O)Nc2ccc(Cl)cc2)cc1	IMPase Li inh inconclusive
O=c1c2c(-c3ccc([N+](=O)[O-])cc3)csc2nc2n1CCC2	ALDH1A1 block 7.1µM, HPGD inh 22µM
CC(=O)c1cc2cc(O)ccc2o1	ALDH1A1 block inconclusive, IMPase Li inh 11µM, HPGD inh inconclusive, LMNA splice mod inconclusive
CN1N=C(C(=O)N2CCc3c([nH]c4ccccc34)C2c2c(F)cccc2Cl)CCC1=O (stereo not drawn)	none (no result: HPGD inh)
Fc1cccc(F)c1C(Nc1nncs1)Nc1nncs1	none (no result: LMNA splice mod)
CCOC(=O)Cc1csc(NC(=O)/C=C\c2ccccc2Cl)n1	LMNA splice mod inconclusive (no result: HPGD inh)
O=C(O)c1cc(O)c2c(c1)C(=O)c1cccc(O)c1C2=O	ALDH1A1 block inconclusive, HPGD inh inconclusive, LMNA splice mod inconclusive
Cc1cc(C)cc(N2C(=O)CS(=O)(=O)C23C(=O)N(Cc2ccc(F)cc2)c2ccc(C)cc23)c1 (stereo not drawn)	none (no result: ALDH1A1 block, IMPase Li inh, HPGD inh, Luc counter)
COc1ccccc1C1C(C(=O)c2cc3ccccc3o2)=C(O)C(=O)N1CCN1CCOCC1 (stereo not drawn)	ALDH1A1 block 20µM, IMPase Li inh 32µM
C=CCOC(=O)N[C@H](/C(C(=O)OC)=C(\C)NCc1ccccc1)c1cccc(F)c1	none (no result: LMNA splice mod)
O=C1C(Cl)=C(Nc2ccccc2O)C(=O)N1CCc1ccccc1	ALDH1A1 block 4µM, HPGD inh 11µM
CN1CCN(C(=O)c2ccc(C(F)(F)F)cc2)CC1	none (no result: HPGD inh)
O=C(Nc1ccc2c(c1)OCO2)c1ccccc1SCC(=O)N1CCCC1	ALDH1A1 block 1.3µM, HPGD inh 28µM
COc1ccc(-n2nnnc2SCC(=O)c2ccc3c(c2)OCCO3)c(OC)c1	ALDH1A1 block inconclusive, LMNA splice mod inconclusive
O=C(CCSCc1cccc(Cl)c1)NCCC1=CCCCC1	HPGD inh inconclusive
Cn1c(=NC(=O)COc2ccccc2)sc2ccccc21	IMPase Li inh 13µM (no result: HPGD inh)
CC(=O)C(=Cc1cn(-c2ccccc2)nc1-c1ccccc1)C(C)=O	ALDH1A1 block inconclusive (no result: HPGD inh)
O=C1c2ccccc2C(=O)N1CCCCN(C(=O)c1cccc([N+](=O)[O-])c1)c1ccc(Cl)cc1	ALDH1A1 block 3.2µM
Cc1ccc(OCCOC(=O)CCc2nc3ccccc3c(=O)[nH]2)cc1	none (no result: HPGD inh, LMNA splice mod)
COc1ccccc1CNC(=O)CCC1N=C2c3ccccc3N=C(SCC(=O)NCCc3ccc(OC)c(OC)c3)N2C1=O (stereo not drawn)	none (no result: ALDH1A1 block, IMPase Li inh, HPGD inh, Luc counter)
O=[N+]([O-])/C(C(Cl)=C(Cl)Cl)=C(\Nc1ccc(F)cc1)n1cncn1	ALDH1A1 block 13µM, HPGD inh 28µM, LMNA splice mod inconclusive
CN1C(=O)C(Cl)(Cl)C(=O)c2ccccc21	ALDH1A1 block 0.4µM, HPGD inh 22µM, LMNA splice mod inconclusive
Nc1ccc(-c2cc(N)n(-c3ccccc3)n2)cc1	ALDH1A1 block 11.2µM
c1cc(-c2cccs2)nc(-c2cccs2)c1	ALDH1A1 block inconclusive, HPGD inh inconclusive
O=C(CSc1nc2ccccc2[nH]1)N/N=C/C=C/c1ccccc1[N+](=O)[O-]	ALDH1A1 block 4.5µM
